Where “and” joins values, the source holds several entries; their conditions need not be identical. Equal values may be shown once. Where a name gives a salt, the structure may show the parent alone.
Experiments:
Experiment in all cases: cell viability relative to vehicle control; higher = less cytotoxic
Conditions in all cases: 10 µM
K562 = system: K562
Summary of the method: (§1)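 CRISPR-edited SRSF2 P95 mutant and isogenic wild-type clones of four leukaemia lines were screened against Selleck bioactive, kinase and epigenetic probe libraries, with identity-inconsistent compounds removed. Compounds were acoustically dispensed into 384-well plates at a single 10 µM dose, with 2000 cells in 50 µL medium per well. After 48 h, supernatant was removed and CellTiter-Glo luminescence was read. Viability was expressed as percent of the on-plate DMSO vehicle control, analysed in Genedata Screener.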

MARIMO = system: MARIMO
Summary of the method: as §1

MOLM14 = system: MOLM14
Summary of the method: as §1

OCI-AML2 = system: OCI-AML2
Summary of the method: as §1

Row | Compound | cell viability (K562; SRSF2 genotype: SRSF2 P95H/wt) | cell viability (K562; SRSF2 genotype: SRSF2 wt/wt) | cell viability (MARIMO; SRSF2 genotype: SRSF2 P95H/wt) | cell viability (MARIMO; SRSF2 genotype: SRSF2 wt/wt) | cell viability (MOLM14; SRSF2 genotype: SRSF2 P95H/wt) | cell viability (MOLM14; SRSF2 genotype: SRSF2 wt/wt) | cell viability (OCI-AML2; SRSF2 genotype: P95H/wt) | cell viability (OCI-AML2; SRSF2 genotype: wt/wt)
1 | C[N+]1(C)[C@@H]2C[C@@H](OC(=O)C(O)(c3cccs3)c3cccs3)C[C@H]1[C@@H]1O[C@@H]12 [Tiotropium Bromide hydrate] | 106% and 108% | 98.9% | 102% | 107% | 105% | 104% | 98.9% | 104%
2 | Nc1nc(NCCc2ccc(O)cc2)nc2nc(-c3ccco3)nn12 | 92.4% and 100% | 94.8% | 102% | 110% | 94.4% | 104% | 97% | 104%
3 | COC(=O)c1ccco1 [Methyl furan-2-carboxylate] | 108% and 99.5% | 113% | 101% | 99.5% | 107% | 110% | 111% | 115%
4 | CC(=O)O[C@]1(C(C)=O)CC[C@H]2[C@@H]3CCC4=CC(=O)CCC4=C3[C@@H](c3ccc(N(C)C)cc3)C[C@@]21C [Ulipristal acetate] | 91% and 94.2% | 86.7% | 81.7% | 95.2% | 82.3% | 93.6% | 84.6% | 89.5%
5 | Cn1c(=O)cc(N2CCC[C@@H](N)C2)n(Cc2cc(F)ccc2C#N)c1=O [Trelagliptin] | 100% and 93.3% | 92.1% | 96.8% | 101% | 98.3% | 99.2% | 100% | 102%
6 | Cc1ccc(-c2cc(C(F)(F)F)nn2-c2ccc(S(N)(=O)=O)cc2)cc1 [Celecoxib] | 94.3% and 106% | 94.1% | 99.1% | 104% | 101% | 101% | 122% | 96.5%
7 | Cc1nc(Nc2n[nH]c3c2CN(C(=O)N[C@H](CN(C)C)c2ccccc2)C3(C)C)c2sccc2n1 | 13.2% and 22.6% | 14.3% | 5.65% | 3.34% | 0.49% | 0.42% | 0.9% | 10.7%
8 | CCCCC(=O)N(Cc1ccc(-c2ccccc2-c2nnn[nH]2)cc1)[C@H](C(=O)O)C(C)C [Valsartan (Diovan)] | 102% and 98.1% | 105% | 102% | 112% | 104% | 106% | 101% | 112%
9 | CC(=C(CCOC(=O)C(C)C)SSC(CCOC(=O)C(C)C)=C(C)N(C=O)Cc1cnc(C)nc1N)N(C=O)Cc1cnc(C)nc1N (stereo in doubt) [Sulbutiamine] | 99% and 93.5% | 93.6% | 84.7% | 95.4% | 84.2% | 90.8% | 84.7% | 93.6%
10 | CC(C)(C)NS(=O)(=O)c1cncc(-c2cc(F)c3nc(N)nn3c2)c1 | 100% and 102% | 101% | 93.8% | 93.9% | 92.5% | 103% | 81.1% | 80.8%
11 | C=CCc1ccc(O)c(-c2cc(CC=C)ccc2O)c1 [Magnolol] | 85.6% and 95.6% | 96.6% | 99.5% | 112% | 93.9% | 103% | 86.2% | 106%
12 | CN1CCN(C2CCN(C(=O)Nc3cc(Oc4ccc(NC(=O)C5(C(=O)Nc6ccc(F)cc6)CC5)c(F)c4)ccn3)CC2)CC1 [Golvatinib (E7050)] | 5.46% and 7.13% | 10.1% | 61.6% | 58.9% | 4.27% | 8.67% | 7.56% | 18.6%
13 | O=C1C[C@@H]2[C@@H](CO)[C@H](O)C[C@@H]2O1 [Corey Lactone Diol] | 110% | 101% | 105% | 110% | 102% | 108% | 101% | 93.3%
14 | CC(=O)OC1CC2(C)C(CC(O)C3C4(C)CCC(O)C(C)C4CCC32C)C1=C(CCC=C(C)C)C(=O)O (centres undefined) [Fusidine] | 96.3% and 99.9% | 89.4% | 97.5% | 98% | 98.9% | 96.8% | 94.2% | 99.2%
15 | CC(C)OC(=O)C(C(=O)OC(C)C)=C1SC=CS1 [Malotilate] | 92.5% and 94.4% | 93.6% | 76.5% | 83.6% | 89.5% | 99.4% | 85% | 88.8%
16 | O=C(Nc1ccc(O)c(C(=O)O)c1)c1cccc(NC(=O)c2ccco2)c1 | 103% and 105% | 99.4% | 97.2% | 100% | 104% | 102% | 105% | 105%
17 | CCCCCCC(O)C(=O)O (centres undefined) [2-Hydroxycaprylic acid] | 103% and 102% | 107% | 101% | 105% | 101% | 109% | 105% | 111%
18 | N/C(=N\N=C\c1ccc(Cl)cc1)N/N=C/c1ccc(Cl)cc1 [Robenidine Hydrochoride] | 70.9% and 65.6% | 67.4% | 65.7% | 67.8% | 59.2% | 65.9% | 60.2% | 73.3%
19 | Cc1cnc(C(=O)N[C@H]2CCCCC/C=C\[C@@H]3C[C@@]3(C(=O)NS(=O)(=O)C3CC3)NC(=O)[C@@H]3C[C@@H](Oc4nc5ccccc5c5ccccc45)CN3C2=O)cn1 [Paritaprevir(ABT-450)] | 98.7% and 91.6% | 91.4% | 106% | 119% | 97.8% | 100% | 115% | 114%

Row | Compound | cell viability (K562; SRSF2 genotype: SRSF2 P95H/wt) | cell viability (K562; SRSF2 genotype: SRSF2 wt/wt) | cell viability (MARIMO; SRSF2 genotype: SRSF2 P95H/wt) | cell viability (MARIMO; SRSF2 genotype: SRSF2 wt/wt) | cell viability (MOLM14; SRSF2 genotype: SRSF2 P95H/wt) | cell viability (MOLM14; SRSF2 genotype: SRSF2 wt/wt) | cell viability (OCI-AML2; SRSF2 genotype: P95H/wt) | cell viability (OCI-AML2; SRSF2 genotype: wt/wt)
20 | COc1ccc2cc3[n+](cc2c1O)CCc1cc2c(cc1-3)OCO2 [Berberrubine] | 104% and 100% | 111% | 112% | 98.3% | 109% | 109% | 103% | 99.1%
21 | CCNC1(C(N)=O)CCN(c2ncnc3c2nc(-c2ccccc2Cl)n3-c2ccc(Cl)cc2)CC1 | 79.4% and 80.8% | 79.1% | 83.1% | 101% | 78.2% | 84.3% | 88.2% | 93%
22 | CC[C@@]1(O)C(=O)OCc2c1cc1n(c2=O)Cc2cc3cc(O)ccc3nc2-1 [Hydroxy Camptothecine] | 10.4% and 26.6% | 9.83% | 4.88% | 4.13% | 0.53% | 0.32% | 0.49% | 2.23%
23 | O=c1cc(-c2ccc(O[C@@H]3O[C@H](CO)[C@@H](O)[C@H](O)[C@H]3O)cc2)oc2cc(O)c([C@@H]3O[C@H](CO)[C@@H](O)[C@H](O)[C@H]3O[C@@H]3OC[C@H](O)[C@H](O)[C@H]3O)c(O)c12 [Vaccarin] | 97.3% and 93.7% | 94.2% | 99.2% | 96.3% | 92.3% | 100% | 91.1% | 96%
24 | COC(=O)C1=COC(OC2OC(CO)C(O)C(O)C2O)C2C(CO)=CC(O)C12 (centres undefined) | 105% and 104% | 109% | 105% | 93.2% | 105% | 107% | 98.6% | 98.7%
25 | O=C1Cc2cc(CCN3CCN(c4nsc5ccccc45)CC3)c(Cl)cc2N1 [Ziprasidone hydrochloride] | 87% and 98.6% | 97% | 88.7% | 95.2% | 37.8% | 81.3% | 91.9% | 88.1%
26 | O=C(O)CCn1c2c(c3ccccc31)C[C@H](NS(=O)(=O)c1ccc(F)cc1)CC2 [Ramatroban] | 100% and 101% | 105% | 106% | 108% | 102% | 104% | 101% | 103%
27 | CCOC(=O)C=P(c1ccccc1)(c1ccccc1)c1ccccc1 [Ethyl (triphenylphosphoranylidene) acetate] | 96.8% and 92.7% | 98.4% | 90% | 99.2% | 84.5% | 93% | 90.2% | 84.8%
28 | CO/N=C1\C[C@]2(C[C@@H]3C[C@@H](C/C=C(\C)C[C@@H](C)/C=C/C=C4\CO[C@@H]5[C@H](O)C(C)=C[C@@H](C(=O)O3)[C@]45O)O2)O[C@H](/C(C)=C/C(C)C)[C@H]1C [Moxidectin] | 59.6% and 63.5% | 66.4% | 54.6% | 67.3% | 46.9% | 53.3% | 40.1% | 25.3%
29 | C=C1CC23CCC4C(C)(C(=O)OC5OC(CO)C(O)C(O)C5O)CCCC4(C)C2CCC1(OC1OC(CO)C(O)C(OC2OC(CO)C(O)C(O)C2O)C1OC1OC(C)C(O)C(O)C1O)C3 (centres undefined) [Rebaudioside C] | 101% and 99.8% | 106% | 108% | 111% | 106% | 103% | 112% | 101%
30 | O=C(Nc1cccc(C(F)(F)F)c1)Nc1cc(S(=O)(=O)NC2CC2)ccc1-c1ccsc1 | 82.6% and 92.4% | 80.2% | 94.2% | 104% | 92% | 94.4% | 86.6% | 95%
31 | Cc1cc(NS(=O)(=O)c2ccc(N)cc2)nc(C)n1 [sulfaisodimidine] | 103% | 112% | 106% | 101% | 106% | 106% | 112% | 102%
32 | CN1CCN(C(=O)c2cc3cc(Cl)ccc3[nH]2)CC1 | 99% and 97.5% | 98.6% | 100% | 98.7% | 92.6% | 99.3% | 109% | 96.6%
33 | CN(C)CCCn1cc(C2=C(c3c[nH]c4ccccc34)C(=O)NC2=O)c2ccccc21 | 91.2% and 78.4% | 98.8% | 82.9% | 92% | 36.4% | 32.5% | 34% | 67.1%
34 | C=C1CC2(O)OC3(CC2C(C)C)C(C)CCC13 (centres undefined) [Curcumol] | 106% and 101% | 102% | 112% | 107% | 97.8% | 108% | 99.9% | 102%
35 | C=C1[C@H](O)C[C@H]2[C@@H](/C=C(\C)C(=O)[C@@]3(O)C[C@H](C)[C@H](O)[C@@H]3[C@H]1O)C2(C)C | 98.1% and 92% | 99% | 93.7% | 100% | 99.8% | 98.1% | 93.9% | 101%
36 | CC(=O)c1ccc2c(c1)c1cc(C(C)=O)ccc1n2CCNC(C)C | 5.79% and 17.9% | 9.91% | 5.2% | 2.54% | 2.29% | 0.66% | 4.6% | 20.6%
37 | CCCC(=O)O[C@]1(C(=O)COC(C)=O)CC[C@H]2[C@@H]3C[C@H](F)C4=CC(=O)C=C[C@]4(C)[C@@]3(F)[C@@H](O)C[C@@]21C [Difluprednate] | 96.9% and 99% | 99.4% | 102% | 100% | 91.2% | 92.1% | 109% | 107%
38 | Cc1ccc(NC(=O)c2cccc(C(C)(C)C#N)c2)cc1Nc1ccc2ncn(C)c(=O)c2c1 | 12.9% and 33% | 25.2% | 44% | 40.9% | 44.9% | 35.3% | 42.7% | 41.7%
